Source: PubChem BioAssay
In the library only some 9.4% were active in any assay of this set; here they are far more common.
AMA1-RON2 inh: qHTS for Inhibitors of AMA1-RON; Towards Development of Antimalarial Drug Lead: Primary Screen | AlphaScreen AMA1-biotinylated RON2 peptide binding | 360,000 compounds, 0.2% hits | Potency, µM (titrated, usually from 58.2 µM), usual class: inhibitors | AID 720542, 2013; also: nearly all actives have a fitted effect of over 45% in size
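AMA1 (3D7) with his tag at 25 nM final met compounds first, then biotinylated RON2 peptide at 25 nM; detection used donor plus acceptor beads, 10 µg/mL apiece, read by AlphaScreen after 30 min at room temperature.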
Pf growth 48h: Primary qHTS for delayed death inhibitors of the malarial parasite plastid, 48 hour incubation; Potency, µM (top dose mostly 28.7 µM), hits mostly inhibitors; P. falciparum luciferase growth in erythrocytes, 48 h; 310,000 compounds, 5.9% hits
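Parasite viability was followed by luminescence of a genomically integrated firefly luciferase. Cultures held 0.1% parasitemia at 2% hematocrit (final), incubated under 5% CO2 at 37 C.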
SARS PLP yeast: qHTS of Yeast-based Assay for SARS-CoV PLP. S. cerevisiae expressing SARS-CoV PLpro, growth rescue. Potency, µM (doses to about 32.9 µM), most hits filed as activators. 330,000 compounds, 0.19% hits; calls by dose curve; also: nearly all actives have a fitted effect of over 55% in size
Pf growth 96h: Primary qHTS for delayed death inhibitors of the malarial parasite plastid, 96 hour incubation; 320,000 compounds, 6.9% hits; Potency, µM (titrated, usually from 28.7 µM), most hits filed as inhibitors; P. falciparum luciferase reporter growth, 96 h
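Readout is luminescence from an integrated firefly luciferase in P. falciparum. Red cells, 2% hematocrit and 0.05% parasitemia final, were cultured with compound through two parasite generations (96 hours) at 37 C, 5% CO2.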
Numbers stand for hits; . = inactive; ? = inconclusive; / = not tested or not shown; [ ] = remark or other dose. Unless noted, calls follow the shape of the dose curve; as a rule, active = well fitted curve in the direction sought with a large enough effect; inconclusive = small, poorly fitted or top-dose-only effect, or another doubt; inactive = no such curve, though single readings can be large; an effect the other way counts as inactive or inconclusive.

SMILES | AMA1-RON2 inh | Pf growth 48h | SARS PLP yeast | Pf growth 96h
CC1(C(=O)NCc2cccc3ccccc23)CCN1C(=O)C1(c2ccccc2)CC1 (stereo unspecified) | . | / | / | /
COc1cccc(CNC(=O)c2cc3oc4ccccc4c3n2C)c1OC | . | / | . | 9.3µM
CCOC(=O)C1CCCN(C(=O)/C=C/c2ccc(Cl)cc2)C1 (stereo unspecified) | . | . | . | .
CC(C)C[C@@H](CN=[N+]=[N-])N1CCN(C)CCC1=O | . | . | . | 14.7µM
CCCn1c(N)c(C(=O)CSc2nnc(C3CC3)n2-c2ccccc2)c(=O)[nH]c1=O | . | ? | . | 10µM
C/C=C(/C)C(=O)O[C@@H]1c2c(ccc3ccc(=O)oc23)OC(C)(C)[C@@H]1OC(C)=O | . | / | . | /
CCCCCCCCn1c(N2CCN(c3cccc(Cl)c3)CC2)nc2c1c(=O)[nH]c(=O)n2C | . | / | . | .
COc1ccc(Nc2ncc3c(n2)CC(c2ccc(OC)cc2)CC3=O)cc1 (stereo unspecified) | . | ? | . | 9.3µM
CCOc1ccc(Nc2c3ccccc3nc3ccccc23)cc1 | . | 2.9µM | . | 2.1µM
COc1ccc(NC(=O)Nc2ccccc2F)cc1Cl | . | . | . | ?
O=C(NCc1ccc2c(c1)OCO2)c1nn(-c2ccccc2)c(=O)c2ccccc12 | . | . | . | 0.74µM
CCC[N+]1(CC#CCC(c2ccccc2)c2ccccc2)CCCCC1 | . | .[0.00184 µM] | . | ?
COc1cc(C(C)=O)ccc1OCC(=O)Nc1ccc(Cl)c(S(=O)(=O)N2CCOCC2)c1 | . | 4.15µM | . | 2.08µM
CCCC(=NC(C)CC)C1=C(O)CC(c2ccccc2)CC1=O (stereo unspecified) | . | 2.9µM | . | ?
C=CCN1C(=O)N(c2ccc(F)cc2)C(=O)C1CC(=O)Nc1ccc(Cl)cc1 (stereo unspecified) | . | ? | . | ?
COC(=O)c1ccccc1NC(=O)c1cc([N+](=O)[O-])nn1Cc1ccccc1 | . | . | . | 0.657µM
Cc1ccc(C)c(N(CC(=O)NCCSCc2ccco2)S(C)(=O)=O)c1 | . | ? | . | ?
CCCCCCn1ccc(=N)cc1 | . | 3.3µM | . | 0.47µM
CCc1ccc(Nc2nnc(SC(C)C(=O)NC3CC3)s2)cc1 (stereo unspecified) | . | / | . | /
CC(CN1CCOCC1)OC(=O)C1COc2ccccc2O1 (stereo unspecified) | . | . | . | .
COc1ccc2nc(-c3ccccc3)cc(C(=O)OCC(=O)N3CCCCC3)c2c1 | . | 12µM | . | ?
O=C(Nc1nc(-c2ccc3c(c2)OCCO3)cs1)c1ccc(S(=O)(=O)N2CCCCC2)cc1 | . | 11.7µM | . | ?
CCn1c(Cc2ccccc2)nnc1SCC(=O)c1c(N)n(C2CC2)c(=O)[nH]c1=O | . | ? | . | 9.3µM
Cc1cccn2c(=O)c3c(nc12)N1CCCCC1C1(C3)C(=O)N(C)C(=O)N(C)C1=O (stereo unspecified) | . | ? | . | 2.94µM
CC(=O)OCC(=O)c1ccc2ccn(C(C)=O)c2c1 | . | . | . | 10.4µM
SMILES | AMA1-RON2 inh | Pf growth 48h | SARS PLP yeast | Pf growth 96h
COc1cc(OC)cc(-c2nnc(Nc3nc4c(F)cccc4s3)o2)c1 | . | . | . | 12µM
COc1cccc(CNC(=O)CN2C(=O)NC(c3ccccc3)(c3ccccc3)C2=O)c1 | . | . | . | .
CCOC(=O)c1c(NC(=O)/C=C\C(=O)O)sc(C)c1-c1ccccc1 | . | ? | . | .
CC(C)(C)NC(=O)c1cc(C(C)(C)C)c(O)c(C(C)(C)C)c1 | . | ? | . | 9.3µM
COc1ccc(N=C2SC(C(=O)N3CCN(c4ccc([N+](=O)[O-])cc4)CC3)CC(=O)N2C)cc1 (stereo unspecified) | . | 15µM | . | .
O=C(c1ccc(F)cc1)C1CCN(C(=O)c2ccc(Cl)cc2)CC1 | . | / | / | /
O=C(NCc1ccco1)c1sc2cc(Cl)ccc2c1Cl | . | . | . | .
CC1(C)CCc2c([nH]c3ccccc3c2=O)O1 | . | ? | . | ?
CC(=O)NCCn1c(SCC(=O)NCc2ccco2)nc2ccccc2c1=O | . | . | . | 4.65µM
CCOc1ccc(C(=O)N[C@H](C(=O)Nc2ccc(OC)c(S(=O)(=O)N3CCOCC3)c2)C(C)C)cc1 | . | ? | . | ?
COc1c(O)ccc(/C=C(\C#N)c2nc3ccccc3[nH]2)c1[N+](=O)[O-] | . | . | . | 4.1µM
Cc1ccc2cc(C(c3nnnn3C3CCCC3)N(Cc3cccnc3)Cc3ccco3)c(=O)[nH]c2c1 (stereo unspecified) | . | 13µM | . | .
CCOC(CNC(=O)Cn1nc(Cc2ccncc2)c2ccccc2c1=O)OCC | . | . | . | .
CCC(C(=O)NCCc1c[nH]c2ccc(C)cc12)c1ccccc1 (stereo unspecified) | . | ? | . | 14.7µM
O=C(/C=C/c1ccccc1)c1cc(Br)ccc(=O)c1O | . | / | 22µM | ?
CC(C)OC(=O)c1c(NC(=O)C2CC=CCC2C(=O)O)sc2c1CCCCC2 (stereo unspecified) | . | . | . | 9.3µM
Cc1cc(=O)oc2cc(OCc3ccc(C(=O)OCC(=O)NC4CCS(=O)(=O)C4)cc3)ccc12 (stereo unspecified) | . | . | . | .
O=c1[nH]c2ccccc2n1CCCSCCCn1c(=O)[nH]c2ccccc21 | . | ? | . | 9.3µM
CCc1ccc(NC(=O)C2CCN(S(=O)(=O)c3c(C)noc3C)CC2)cc1 | . | . | . | 5.86µM
CC(C)c1ccc(NC(=O)C(c2ccc3c(c2)OCO3)N2CCN(C(=O)c3ccco3)CC2)cc1 (stereo unspecified) | ? | ? | . | .
C=CCCc1ccc(C#N)c(SCc2c(C(=O)OCC)c3cc(OC(C)=O)c(Br)cc3n2C)n1 | . | 5.22µM | . | .
COc1ccc(CN2CCNC(=O)C2CC(=O)NCCSc2nccn2C)cc1OC (stereo unspecified) | . | . | . | .
Cc1cccc([C@@H]2[C@@H]3C(=O)N(Cc4ccccc4)C(=O)[C@@H]3[C@]3(Cc4ccc(Cl)cc4)C(=O)N(c4ccccc4)C(=O)N23)c1 | . | ? | . | ?
CCOc1ccc(N2CSC3=C(C#N)C(c4ccco4)CC(=O)N3C2)cc1 (stereo unspecified) | . | / | . | ?
CCOc1ccc(Nc2nc(NCC(=O)O)nc(N)c2[N+](=O)[O-])cc1 | . | . | . | .
SMILES | AMA1-RON2 inh | Pf growth 48h | SARS PLP yeast | Pf growth 96h
S=C=Nc1cccc(C2(N3CCCCC3)CCCCC2)c1 | . | 2.6µM | / | 1.7µM
CCC1CCc2c([nH]c3ccccc3c2=O)O1 (stereo unspecified) | . | ? | . | 2.3µM
CC(C)(C)c1ccc(-c2csc(NC(=O)CN3C(=O)NC4(CCCCC4)C3=O)n2)cc1 | . | . | . | /
COc1ccc(NC(=O)c2cc(S(=O)(=O)N(C)C)ccc2N2CCCC2)cc1Cl | . | . | . | .
CCC(NC(=O)CNC(=O)c1ccc2c(c1)OCO2)c1ccc(Br)cc1 (stereo unspecified) | . | ? | . | .
O=C(Nc1ccncc1)c1ccc(Cl)c(S(=O)(=O)N2CCCC2)c1 | . | 12µM | . | ?
CC(=O)N(CCCCN1C(=O)c2ccccc2C1=O)c1ccc(C)cc1 | . | / | . | .
COC(=O)C1(CC2CC(c3cccc(Br)c3)=NO2)CCN(C(=O)OC(C)(C)C)CC1 (stereo unspecified) | . | ? | . | .
CC(NC(=O)CSc1ccc(S(=O)(=O)N2CCOCC2)cn1)c1ccc(Cl)cc1Cl (stereo unspecified) | . | / | / | /
